Growth data for 13 compounds are collected here from PubChem BioAssay (NCI).

Test systems include DU-145 prostate; K-562 leukemia; MALME-3M melanoma; MDA-MB-231 breast; SF-268 CNS; SF-295 CNS; SF-539 CNS; UACC-257 melanoma; M14 melanoma.
Assay in all cases: NCI-60 one-dose screen, 48 h (100 = growth as untreated, 0 = no growth, -100 = all killed)
Common to all, as to conditions: 10 µM

Molecules are shown by their SMILES. The panel holds about 83,000 compounds, 20% with a hit somewhere; the sample as a whole holds those more often.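 Testing used 96-well plates and a 48-hour single-concentration exposure. Example: -40 means 40% of the starting cells died.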 Unmarked numbers belong to inactive results. Activity calls are given as the source filed them. How the source made its calls: active means growth percent below 10; inactive means the rest.

On to `O=C(CSc1nnc(-c2c[nH]c3ccccc23)n1-c1ccccc1)Nc1ccc(C(=O)/C=C/c2ccc(Cl)cc2)cc1`, for which the growth in the experiment with DU-145 prostate was 79.7%; in the experiment on K-562 leukemia, 59.4%; in the experiment on MALME-3M melanoma, 61.6%; in the experiment on MDA-MB-231 breast, 79.3%; in the experiment on SF-268 CNS it was 56.9%; with SF-295 CNS, 65.3%. Besides, the growth was 63.9% in the experiment with SF-539 CNS, 104% in the experiment on UACC-257 melanoma and 81.8% in the experiment with M14 melanoma.

On to `COc1cc2c3c(n(CCCn4ccnc4)c(=O)c2cc1OC)-c1nc2c(cc1C3=O)OCO2`, for which the growth in the experiment with DU-145 prostate was 13.4%; in the experiment with K-562 leukemia it was 28.4%; in the experiment with MALME-3M melanoma it was 59.9%; in the experiment with MDA-MB-231 breast, 84.1%; with SF-268 CNS, 42.4%; in the experiment on SF-295 CNS, -7.74% (active). In addition, the growth with SF-539 CNS is -10.1% (active); in the experiment with UACC-257 melanoma it was 66%; in the experiment with M14 melanoma, 19.9%.

For `COc1ccc(CN2[C@H](C(=O)NCCCCCCC(=O)NO)Cc3c([nH]c4ccccc34)[C@H]2C2CC2)cc1`, the growth in the experiment on DU-145 prostate is 9.36% (active); in the experiment on K-562 leukemia, 7.5% (active); in the experiment on MALME-3M melanoma it was 1.45% (active); with MDA-MB-231 breast, -23% (active); in the experiment on SF-268 CNS, 14.5%; with SF-295 CNS, -58.8% (active). In addition, the growth is 2.87% (active) in the experiment on SF-539 CNS, 9.9% (active) with UACC-257 melanoma and 17.6% in the experiment with M14 melanoma.

In the case of `O=C1CCC(N2Cc3cc(CC(=O)Nc4ccc(N5CCCCC5)cc4)ccc3C2=O)C(=O)N1` (configuration not stated), the growth in the experiment on DU-145 prostate was 94.5%; in the experiment on K-562 leukemia, 77.3%; with MALME-3M melanoma, -25.4% (active); in the experiment with MDA-MB-231 breast, 7.12% (active); in the experiment with SF-268 CNS, 61.9%; in the experiment on SF-295 CNS, 57.4%. In addition, the figures for the growth with SF-539 CNS, in the experiment with UACC-257 melanoma and with M14 melanoma were 65.6%, 102% and 39.4%, respectively.

Regarding `COc1ccc(C(=O)/C=C/c2cc(C(F)(F)F)cc(C(F)(F)F)c2)cc1S(N)(=O)=O`, the growth in the experiment with DU-145 prostate was -41.4% (active); in the experiment on K-562 leukemia it was 8.85% (active); in the experiment on MALME-3M melanoma, -94.7% (active); in the experiment on MDA-MB-231 breast it was -77.8% (active); in the experiment on SF-268 CNS, 6.18% (active); in the experiment with SF-295 CNS it was -86% (active). Moreover, the growth was -98.4% (active) with SF-539 CNS, -55.5% (active) with UACC-257 melanoma and -75.8% (active) in the experiment on M14 melanoma.

Regarding `O=C(NO)c1ccc(Cn2ccc3c(NCc4ccccc4)ncnc32)cc1`, the growth with DU-145 prostate was 10.3%; in the experiment with K-562 leukemia, 12.2%; with MALME-3M melanoma, -5.08% (active); with MDA-MB-231 breast, -18% (active); with SF-268 CNS, 19%; in the experiment with SF-295 CNS, -68.2% (active). For the same compound, the growth is -71.1% (active) in the experiment with SF-539 CNS, -20.8% (active) in the experiment with UACC-257 melanoma and -9.73% (active) in the experiment on M14 melanoma.

As for `Cc1noc2c(Cc3ccccc3)nn(CC(=O)N/N=C/c3ccc(F)cc3)c(=O)c12`, the growth with DU-145 prostate was 65.2%; in the experiment with K-562 leukemia, 96.7%; in the experiment with MALME-3M melanoma, -1.4% (active); with MDA-MB-231 breast, 44.3%; in the experiment with SF-268 CNS it was 62.6%; in the experiment with SF-295 CNS, 25.9%. Also, the growth in the experiment with SF-539 CNS was 66.9%; with UACC-257 melanoma, 67.4%; in the experiment on M14 melanoma, 66.1%.

As for `O=S(=O)(Nc1ncccn1)c1ccc(-n2c(-c3ccc(Br)cc3)nc(-c3ccccc3)c2-c2ccccc2)cc1`, the growth with DU-145 prostate was 58.3%; with K-562 leukemia it was 44%; in the experiment on MALME-3M melanoma, 74.6%; in the experiment on MDA-MB-231 breast, 51.3%; in the experiment on SF-268 CNS, 32.5%; in the experiment with SF-295 CNS, 8.26% (active). For the same compound, the growth with SF-539 CNS is 55.8%; with UACC-257 melanoma it was 59.4%; in the experiment on M14 melanoma, 38.4%.

As to `CCNCCCn1c2c(c3cc(OC)c(OC)cc3c1=O)C(=O)c1cc3c(nc1-2)OCO3`, the growth with DU-145 prostate is 12.1%; in the experiment on K-562 leukemia, -18.2% (active); in the experiment on MALME-3M melanoma it was -93.5% (active); in the experiment on MDA-MB-231 breast it was -91.6% (active); in the experiment with SF-268 CNS it was 8.1% (active); in the experiment with SF-295 CNS it was 4.2% (active). Moreover, the growth was -44.1% (active) in the experiment with SF-539 CNS, 45.4% with UACC-257 melanoma and 0.853% (active) in the experiment on M14 melanoma.

As to `O=c1[nH]c2ccccc2cc1CSc1ccc(Nc2nccc(-c3ccc(C(F)(F)F)cc3)n2)cc1`, the growth with DU-145 prostate was 32.3%; in the experiment with K-562 leukemia it was 54.9%; with MALME-3M melanoma, 6.21% (active); in the experiment on MDA-MB-231 breast, 11.9%; in the experiment on SF-268 CNS, 40.4%; in the experiment on SF-295 CNS, -62.6% (active). The values for the growth in the experiment with SF-539 CNS, in the experiment with UACC-257 melanoma and with M14 melanoma were 12%, 90% and 80.1%, respectively.

For the compound `CCOC(=O)c1c(CSc2ccccc2)n(C)c2cc(CN(C)C)c(O)c(CN(C)C)c12`, the growth was 60.8% in the experiment on DU-145 prostate; 19.7% in the experiment on K-562 leukemia; -15.3% (active) in the experiment on MALME-3M melanoma; 16% in the experiment on MDA-MB-231 breast; 71.3% in the experiment with SF-268 CNS; 46.9% with SF-295 CNS. Moreover, the growth in the experiment with SF-539 CNS is 50.5%; in the experiment with UACC-257 melanoma, 54.3%; in the experiment with M14 melanoma, 47.6%.

For the compound `COc1ccc(-c2cc(C(=O)N=Nc3c(O)[nH]c4ccc(Br)cc34)c3ccccc3n2)cc1`, the growth with DU-145 prostate was 19.9%; with K-562 leukemia, 10.2%; in the experiment on MALME-3M melanoma, 45.9%; in the experiment on MDA-MB-231 breast it was -68.2% (active); in the experiment on SF-268 CNS it was 64.4%; in the experiment on SF-295 CNS, 35.3%. Besides, the figures for the growth in the experiment on SF-539 CNS, in the experiment on UACC-257 melanoma and with M14 melanoma were 31.7%, 102% and 42.6%, respectively.

With `O=c1c2ccccc2nc(COc2ccccc2)n1/N=C/c1ccc(N2CCCC2)cc1`, the growth in the experiment on DU-145 prostate was 94.7%; in the experiment on K-562 leukemia it was 73.4%; in the experiment with MALME-3M melanoma, 115%; with MDA-MB-231 breast, 89.2%; in the experiment with SF-268 CNS, 115%; with SF-295 CNS it was 94.2%. In addition, the growth was 93.6% in the experiment on SF-539 CNS, 108% in the experiment on UACC-257 melanoma and 101% in the experiment on M14 melanoma.
